{
  "source": "the supplement of paper PMC7380943",
  "key": {"[1]": {"system": "CLZ3 (HCA2 human fibroblast dual HR-NHEJ reporter)", "experiment": "NHEJ repair efficiency (GFP+ cells) relative to control (log10 fold); higher = more non-homologous end joining", "conditions": "5 µM; doxycycline 0.5 ug/mL"}, "[2]": {"system": "CLZ3 (HCA2 human fibroblast dual HR-NHEJ reporter)", "experiment": "HR repair efficiency (tdTomato+ cells) relative to control (log10 fold); higher = more homologous recombination", "conditions": "5 µM; doxycycline 0.5 ug/mL"}},
  "note": "Structures can show the parent of a compound that is named as a salt.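 For HR repair efficiency (tdTomato+ cells) relative to control in this document: compound given one day before doxycycline, which switches on I-SceI endonuclease expression to create double-strand breaks within the integrated reporter.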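 For NHEJ repair efficiency (GFP+ cells) relative to control in this document: compound given one day ahead of doxycycline, which switches on I-SceI endonuclease to cut the chromosomally integrated reporter and create DSBs.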",
  "data": [
    {"smiles": "CN1Cc2c(ccc3c2OCO3)[C@@]2(C)[C@@H](O)Cc3cc4c(cc3[C@@H]12)OCO4", "note": "[Corynoline]", "values": [
      {"measurement": "NHEJ repair efficiency (log10)", "setting": "[1]", "result": -0.128},
      {"measurement": "HR repair efficiency (log10)", "setting": "[2]", "result": -0.201}
    ]},
    {"smiles": "C[C@@H]1O[C@@H](Oc2c(-c3cc(O)c(O)c(O)c3)oc3cc(O)cc(O)c3c2=O)[C@H](O)[C@H](O)[C@H]1O", "note": "[Myricetrin]", "values": [
      {"measurement": "NHEJ repair efficiency (log10)", "setting": "[1]", "result": 0.0716},
      {"measurement": "HR repair efficiency (log10)", "setting": "[2]", "result": -0.0586}
    ]},
    {"smiles": "O=C(O)c1cc(O)c(O)c(O)c1", "note": "[Gallic acid]", "values": [
      {"measurement": "NHEJ repair efficiency (log10)", "setting": "[1]", "result": 0.0481},
      {"measurement": "HR repair efficiency (log10)", "setting": "[2]", "result": -0.11}
    ]},
    {"smiles": "Cc1cc(O)c2c(c1)C(=O)c1cccc(O)c1C2=O", "note": "[Chrysophanol]", "values": [
      {"measurement": "NHEJ repair efficiency (log10)", "setting": "[1]", "result": 0.0473},
      {"measurement": "HR repair efficiency (log10)", "setting": "[2]", "result": 0.134}
    ]},
    {"smiles": "CC1(C)[C@@H](O)CC[C@]2(C)[C@H]3CC=C4[C@@H]5C[C@@]6(C)C[C@H](OC6=O)[C@]5(C)CC[C@@]4(C)[C@]3(C)CC[C@@H]12", "note": "[Wilforlide A]", "values": [
      {"measurement": "NHEJ repair efficiency (log10)", "setting": "[1]", "result": -0.137},
      {"measurement": "HR repair efficiency (log10)", "setting": "[2]", "result": 0.00171}
    ]},
    {"smiles": "C/C=C(/C)C(=O)O[C@H]1[C@@H](OC(=O)CC(C)C)c2c(ccc3ccc(=O)oc23)OC1(C)C", "note": "[Praeruptorin E]", "values": [
      {"measurement": "NHEJ repair efficiency (log10)", "setting": "[1]", "result": -0.0864},
      {"measurement": "HR repair efficiency (log10)", "setting": "[2]", "result": -0.0529}
    ]},
    {"smiles": "COc1cccc(OC)c1C(=O)OCc1cc(O)ccc1O[C@@H]1O[C@H](CO)[C@@H](O)[C@H](O)[C@H]1O", "note": "[Curculigoside]", "values": [
      {"measurement": "NHEJ repair efficiency (log10)", "setting": "[1]", "result": 0.0105},
      {"measurement": "HR repair efficiency (log10)", "setting": "[2]", "result": 0.0401}
    ]},
    {"smiles": "COc1ccc2cc1Oc1ccc(cc1)C[C@H]1c3cc(c(OC)cc3CCN1C)Oc1c(OC)c(OC)cc3c1[C@H](C2)N(C)CC3", "note": "[Tetrandrine]", "values": [
      {"measurement": "NHEJ repair efficiency (log10)", "setting": "[1]", "result": 0.294},
      {"measurement": "HR repair efficiency (log10)", "setting": "[2]", "result": -0.328}
    ]},
    {"smiles": "CCCCC/C=C\\C/C=C\\CCCCCCCC(=O)O", "note": "[Linoleic Acid]", "values": [
      {"measurement": "NHEJ repair efficiency (log10)", "setting": "[1]", "result": 0.0448},
      {"measurement": "HR repair efficiency (log10)", "setting": "[2]", "result": -0.0026}
    ]},
    {"smiles": "CC1(C)CC[C@]2(C(=O)O)CCC3=C([C@@H](CCl)C[C@@H]4[C@@]5(C)C[C@H](O)[C@H](O)[C@@](C)(C(=O)O)[C@@H]5CC[C@@]34C)[C@@H]2C1", "note": "[Senegenin]", "values": [
      {"measurement": "NHEJ repair efficiency (log10)", "setting": "[1]", "result": -0.0514},
      {"measurement": "HR repair efficiency (log10)", "setting": "[2]", "result": -0.031}
    ]},
    {"smiles": "CC1CCC(C(C)C)C(O)C1", "note": "(stereo not drawn) [Menthol]", "values": [
      {"measurement": "NHEJ repair efficiency (log10)", "setting": "[1]", "result": 0.0621},
      {"measurement": "HR repair efficiency (log10)", "setting": "[2]", "result": -0.0345}
    ]},
    {"smiles": "O=C1Nc2ccccc2/C1=C1/Nc2ccccc2C1=O", "note": "[Indirubin]", "values": [
      {"measurement": "NHEJ repair efficiency (log10)", "setting": "[1]", "result": -0.0691},
      {"measurement": "HR repair efficiency (log10)", "setting": "[2]", "result": -0.00679}
    ]},
    {"smiles": "C/C=C(/C)C(=O)O[C@H]1c2cc(OC)c(OC)c(OC)c2-c2c(cc3c(c2OC)OCO3)C[C@H](C)[C@]1(C)O", "note": "[Wuweizi Ester B]", "values": [
      {"measurement": "NHEJ repair efficiency (log10)", "setting": "[1]", "result": -0.108},
      {"measurement": "HR repair efficiency (log10)", "setting": "[2]", "result": 0.0267}
    ]},
    {"smiles": "c1ccc([C@H]2CN3CCSC3=N2)cc1", "note": "[Levamisole hydrochloride]", "values": [
      {"measurement": "NHEJ repair efficiency (log10)", "setting": "[1]", "result": 0.0656},
      {"measurement": "HR repair efficiency (log10)", "setting": "[2]", "result": -0.0158}
    ]},
    {"smiles": "CC(C)=CCC/C(C)=C/CC/C(C)=C/CC/C(C)=C/CC/C(C)=C/CC/C(C)=C/CC/C(C)=C/CC/C(C)=C/CC/C(C)=C/CO", "note": "[Solanesol]", "values": [
      {"measurement": "NHEJ repair efficiency (log10)", "setting": "[1]", "result": -0.0479},
      {"measurement": "HR repair efficiency (log10)", "setting": "[2]", "result": -0.0545}
    ]},
    {"smiles": "COc1c2occc2cc2ccc(=O)oc12", "note": "[Xanthotoxin]", "values": [
      {"measurement": "NHEJ repair efficiency (log10)", "setting": "[1]", "result": -0.261},
      {"measurement": "HR repair efficiency (log10)", "setting": "[2]", "result": -0.0664}
    ]},
    {"smiles": "COc1cc(O)c2c(=O)c(O[C@@H]3O[C@H](CO)[C@@H](O)[C@H](O)[C@H]3O)c(-c3ccc(O[C@@H]4O[C@H](CO)[C@@H](O)[C@H](O)[C@H]4O)cc3)oc2c1", "note": "[Complanatoside]", "values": [
      {"measurement": "NHEJ repair efficiency (log10)", "setting": "[1]", "result": -0.0413},
      {"measurement": "HR repair efficiency (log10)", "setting": "[2]", "result": -0.0658}
    ]},
    {"smiles": "C=C(C)[C@@H]1CC[C@]2(C(=O)O)CC[C@]3(C)[C@H](CC[C@@H]4[C@@]5(C)CC[C@H](O)C(C)(C)[C@@H]5CC[C@]43C)[C@@H]12", "note": "[Betulinic acid]", "values": [
      {"measurement": "NHEJ repair efficiency (log10)", "setting": "[1]", "result": 0.0052},
      {"measurement": "HR repair efficiency (log10)", "setting": "[2]", "result": 0.0512}
    ]},
    {"smiles": "O=C1C[C@@H](c2ccccc2)Oc2cc(O)cc(O)c21", "note": "[Pinocembrin]", "values": [
      {"measurement": "NHEJ repair efficiency (log10)", "setting": "[1]", "result": 0.123},
      {"measurement": "HR repair efficiency (log10)", "setting": "[2]", "result": 0.0891}
    ]},
    {"smiles": "O=C(/C=C/c1ccc(O[C@@H]2O[C@H](CO)[C@@H](O)[C@H](O)[C@H]2O)cc1)c1ccc(O)cc1O", "note": "[Isoliquiritoside]", "values": [
      {"measurement": "NHEJ repair efficiency (log10)", "setting": "[1]", "result": -0.17},
      {"measurement": "HR repair efficiency (log10)", "setting": "[2]", "result": -0.232}
    ]},
    {"smiles": "CC(/C=C/C=C(\\C)C(=O)O[C@@H]1O[C@H](CO[C@@H]2O[C@H](CO)[C@@H](O)[C@H](O)[C@H]2O)[C@@H](O)[C@H](O)[C@H]1O)=C\\C=C\\C=C(C)\\C=C\\C=C(/C)C(=O)O[C@@H]1O[C@H](CO[C@@H]2O[C@H](CO)[C@@H](O)[C@H](O)[C@H]2O)[C@@H](O)[C@H](O)[C@H]1O", "note": "[Crocin]", "values": [
      {"measurement": "NHEJ repair efficiency (log10)", "setting": "[1]", "result": -0.0374},
      {"measurement": "HR repair efficiency (log10)", "setting": "[2]", "result": 0.0109}
    ]},
    {"smiles": "CCCCCCCCCCCCCCCC(=O)OC", "note": "[Methyl Palmitate]", "values": [
      {"measurement": "NHEJ repair efficiency (log10)", "setting": "[1]", "result": 0.0451},
      {"measurement": "HR repair efficiency (log10)", "setting": "[2]", "result": 0.0601}
    ]},
    {"smiles": "C[C@H](CC[C@@]1(O)O[C@H]2C[C@H]3[C@@H]4CC=C5C[C@@H](O[C@@H]6O[C@H](CO)[C@@H](O[C@@H]7O[C@@H](C)[C@H](O)[C@@H](O)[C@H]7O)[C@H](O)[C@H]6O[C@@H]6O[C@@H](C)[C@H](O)[C@@H](O)[C@H]6O)CC[C@]5(C)[C@H]4CC[C@]3(C)[C@H]2[C@@H]1C)CO[C@@H]1O[C@H](CO)[C@@H](O)[C@H](O)[C@H]1O", "note": "[Protodioscin]", "values": [
      {"measurement": "NHEJ repair efficiency (log10)", "setting": "[1]", "result": -0.00725},
      {"measurement": "HR repair efficiency (log10)", "setting": "[2]", "result": -0.042}
    ]},
    {"smiles": "C[C@@H]1C(=O)O[C@H](C)[C@H]1C[C@@H](O)[C@](C)(O)[C@H]1CC[C@@]2(O)C3=CC(=O)[C@@H]4C[C@@H](O)[C@@H](O)C[C@]4(C)[C@H]3CC[C@]12C", "note": "[Cyasterone]", "values": [
      {"measurement": "NHEJ repair efficiency (log10)", "setting": "[1]", "result": 0.00995},
      {"measurement": "HR repair efficiency (log10)", "setting": "[2]", "result": 0.0455}
    ]}
  ]
}
